Results filed as inconclusive are left out. Active and inactive are the calls of the source. Calls follow the shape of the dose curve; as a rule, active = well fitted cell-killing curve with a large enough effect in the repeat runs; inconclusive = weak or mixed curves, or effect the other way; inactive = flat fitted curve, though single readings scatter.
% is scaled to controls: 0 for no effect and ±100 for the full control effect.

The nature of the assay: qHTS RealTime-Glo MT Cell Viability Assay in HepG2 cells - 40 hour (AID 1224870). Also: nearly all actives have a fitted effect of over 50% in size. Particulars: RealTime-Glo luminescence; series mostly up to 76.8 µM; activity change, negative = cytotoxic: at the top concentration. The source says: National Center for Advancing Translational Sciences [NCATS]
NIH Chemical Genomics Center [NCGC]
U.S. Environmental Protection Agency [EPA]
National Institutes of Environmental Health Sciences [NIEHS]
National Toxicology Program [NTP]
U.S. Food and Drug Administration [FDA]
Measure of cell viability is critical in the cell-base assay. Analysis of cell viability is necessary for the characterization of cell responses to cytotoxic drugs and environmental stress. A RealTime-Glo MT Cell Viability Assay to monitor cell viability in real time of continues cell culture during 40 hours of compound treatment was used to screen Tox21 10K library compounds in HepG2 cells. The RealTime-Glo MT Cell Viability Assay is a nonlytic, homogeneous, bioluminescent method to measure cell viability in real time using a simple, plate-based method. The assay involves adding NanoLuc luciferase and a cell-permeant prosubstrate to cells in culture. Viable cells reduce the proprietary prosubstrate to generate a substrate for NanoLuc luciferase. This substrate diffuses from cells into the surrounding culture medium, where it is rapidly used by the NanoLuc Enzyme to produce a luminescent signal. The signal correlates with the number of viable cells, making the assay well suited for cytotoxicity studies.
Tox21 Assay Protocol Summary:
The mixture of HepG2 cell suspension and reagents were dispensed at 600cells/6 ul/well in 1536-well tissue culture treated black solid bottom plates using a Multidrop dispenser. After the assay plates were incubated at a 37 C/5% CO2 incubator for 5 hours, 23 nL of compounds dissolved in DMSO, positive and negative controls was transferred to the assay plate by a pintool work station. The plates were incubated at 37 C for 40 hours. The luminescence intensity were measured at 0h, 8h, 16h, 24h, 32h and 40h time points using ViewLux plate reader during compound treatment.
As to `CC(C)OC(=O)COc1ccc(Cl)cc1Cl`, the call was inactive.
Still for that read-out and setting: next, `COCCCN`: “inactive”; `CC(C)CC(=O)CC(C)CC(C)C` (stereo not given): “inactive”; `Cc1ccc([N+](=O)[O-])cc1S(=O)(=O)O`: “inactive”.
On to `O=C(O)/C=C/C(=O)O`, for which the outcome was inactive.
Still for that read-out and setting: next, `CCCCC(C=O)CC` (stereo not given): “inactive”.
Same read-out and setting: next, `O=C(O)c1ccc(S(=O)(=O)N(Cl)Cl)cc1`: “inactive”; `C=CC(=O)OCCC(=O)O`: “inactive”.
Same read-out and setting: the entry for `CCNc1ccccc1` is “inactive”; for `OCc1cccc(Oc2ccccc2)c1` it is “inactive”; for `O=C1CCCC1` it is “inactive”.
Turning to `CCO[Si](CCCN)(OCC)OCC`, the call was inactive.
Same read-out and setting: next, `CC(=O)OCCOC(C)=O`: “inactive”.
On the same count and under the same terms, the entry for `CC(CCO)CC(C)(C)C` (stereo not given) is “inactive”; for `N[C@H](Cc1c[nH]c2ccccc12)C(=O)O` it is “inactive”; for `CN(C)CCOC(=O)COc1ccc(Cl)cc1` it is “inactive”.
On the same count and under the same terms, next, `CCCCCCCCCCCCCCCCO`: “inactive”; `C[Si]1(C)O[Si](C)(C)O[Si](C)(C)O[Si](C)(C)O1`: “inactive”.
As for `CCCCCCO`, the call was inactive.
Take `CCOCC(=O)O`: the molecule was classed as inactive.
Same read-out and setting: next, `CCCCCCCCCCCC(=O)OC`: “inactive”; `OCc1ccccc1`: “inactive”.
Consider `O=C(O)Cn1c(=O)n(Cc2ccc(Br)cc2F)c(=O)c2ccc(Cl)cc21`, for which the “activity change, negative = cytotoxic” value was -15.9% [at 35.3 µM] (inactive).
Turning to `NCCN1CCNCC1`, the molecule was classed as inactive.
On the same count and under the same terms, the entry for `O=C(O)c1ccccc1C(=O)O` is “inactive”.
On the same count and under the same terms, next, `Clc1ccccn1`: “inactive”.
Still for that read-out and setting: the entry for `c1ccc2c(c1)Cc1ccccc1-2` is “inactive”; for `CC(O)CC(C)(C)O` (stereo not given) it is “inactive”; for `CC(=O)c1ccc(O)cc1` it is “inactive”.
As for `O=C(O)c1ccc(C(=O)O)c(C(=O)O)c1`, the molecule was called inactive.
With `CC(C)CC(C)O` (stereo not given), the result was inactive.
For the molecule `C[C@]12CC[C@@H]3c4ccc(O)cc4CC[C@H]3[C@@H]1C[C@@H](O)[C@@H]2O`, the call was inactive.
The same measure, in the same setting: the entry for `CC1(C)CC(N)CC(C)(CN)C1` (stereo not given) is “inactive”; for `CC(=O)OC1CC(C)OC(C)O1` (stereo not given) it is “inactive”; for `C=CC[N+](C)(C)CC=C` it is “inactive”.
The same measure, in the same setting: the entry for `Cc1ccc2ncccc2c1` is “inactive”.
On the same count and under the same terms, next, `CCOC(=O)n1ccn(C)c1=S`: “inactive”.
On to `CC(=O)Oc1ccc(C)cc1`, for which the outcome was inactive.
Still for that read-out and setting: next, `CC(C)(Oc1ccc(CCNC(=O)c2ccc(Cl)cc2)cc1)C(=O)O`: “inactive”; `COc1cc(OC)c(C(=O)CCCN2CCCC2)c(OC)c1`: “inactive”.

The values above are taken from PubChem BioAssay (Tox21).
